Screening results (PubChem BioAssay)
The list is not random: actives were taken first. Their share in the collection is about 5.7%.
DAX1 inh-1: inhibitors of human orphan nuclear receptor DAX1 (NR0B1). P51843. HEK293 Gal4-DAX1 luciferase reporter, luminescence. inhibition, % at 6.75 µM. hit rate 0.99% among 340,000. AID 504766;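 active means inhibition above the mean over all tested compounds plus 3 SD, cut at about 4.2% in these data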;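 further: inhibition shows as a rise in luminescence from relieved DAX1 repression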
AHR act: human AHR activation; P35869; AHR-responsive luciferase reporter cells, luminescence; activation, % at 5 µM; hit rate 2.5% among 320,000; in the data active means activation above about 47%
hgDAF12 agonist: hgDAF-12 agonism, primary luciferase screen. HEK293 GAL4-hgDAF12 UAS-luciferase reporter, agonist luminescence; normalized to butyrate control. activation, % at 6.8 µM. hit rate 1.8% among 370,000. AID 687014;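 active means activation above a cutoff set at the mean of all screened compounds plus 3 SD, cut at about 10% in these data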
DAX1 inh-2: blocks DAX1 repression of SF-1 activated StAR promoter | HEK293T StAR-luciferase reporter, SF-1/DAX-1 repression relief | inhibition, % at 6.8 µM | hit rate 1.1% among 370,000 | AID 652010;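 active means inhibition above the mean over all tested compounds plus 3 SD, cut at about 3.6% in these data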;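 further: higher inhibition means more luminescence from relief of DAX-1 repression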
hcDAF12 agonist: activators of H. contortus DAF-12 nuclear receptor; HEK293 hcDAF-12 lit1-tk-luc reporter, luminescence; 0% DMSO, 100% Δ7-dafachronic acid; activation, % at 6.8 µM; hit rate 1.4% among 370,000;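 active means activation above the mean of all tested compounds plus 3 SD, cut at about 5.5% in these data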
ssDAF12 agonist: activators of S. stercoralis DAF-12 nuclear receptor. hit rate 1% among 370,000. activation, % at 6.8 µM. HEK293 ssDAF-12/GRIP1 lit1-tk-luc reporter, luminescence; % of 3 µM dafachronic acid response;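 active means activation above the mean over all tested compounds plus 3 SD, cut at about 0.9% in these data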
Hits are given with their value; – = inactive; · = no result shown.

SMILES | DAX1 inh-1 | AHR act | hgDAF12 agonist | DAX1 inh-2 | hcDAF12 agonist | ssDAF12 agonist
O=C1OCCN1C(=O)[C@H]1[C@H](c2ccc(Cl)cc2)C(c2ccc(F)cc2)=NN1c1ccccc1 | – | · | – | 3.8 | – | –
CC(NC(=O)COc1ccc(N(C)S(=O)(=O)c2ccccc2)cc1)c1ccccc1 (stereo not drawn) | – | – | – | – | – | –
OC(C#CCCN1CCCCC1)(c1ccccc1)C1CCCCC1 (stereo not drawn) | 5.0 | – | – | – | – | –
N/C(=N\NC(=O)c1cccs1)c1cc2ccccc2oc1=O | – | – | 11 | – | – | –
O=C(NC1=NCCS1)Nc1ccccc1 | – | – | 10.9 | – | – | –
COCCN(C(=O)c1ccco1)c1nc(-c2ccccc2)cs1 | – | – | – | – | – | –
CCn1c2ccccc2c2cc(NC(=O)CSc3nnc(-c4ccccc4)n3Cc3ccco3)ccc21 | · | · | – | – | – | –
c1coc(-c2nnc(-c3ccc4c(c3)OCO4)o2)c1 | · | · | 12.8 | 3.7 | – | –
COc1ccc(C)cc1NC(=O)c1cc2ccccc2o1 | – | – | – | – | 6.0 | 1.6
O=C(O)C1(Nc2ccc(Cl)cc2)CCCC1 | 5.3 | · | – | – | – | –
Cc1cc(-c2nnc(SCC(=O)Nc3ccccc3Cl)n2C)no1 | – | – | – | – | – | –
O=C(NCCc1ccccc1)c1nc2nc(-c3cccs3)cc(C(F)(F)F)n2n1 | – | 77 | – | – | – | –
Cn1nnnc1SCC(=O)Nc1ncc(C(F)(F)F)cc1Cl | – | – | – | – | – | –
CCOC(=O)c1csc(CCNC(=O)c2ccccc2)n1 | – | · | – | – | – | –
CCCCc1nc2cc(C(=O)N3CCCC3)ccc2o1 | – | – | – | 4.0 | – | –
O=C(CSc1nc2ccc(Cl)cc2[nH]1)c1c[nH]c2ccccc12 | – | 76.8 | – | – | – | –
CCOc1ncccc1C(=O)Nc1nnc(C(CC)CC)s1 | – | – | – | – | – | –
CCN(C(=O)c1cccs1)C1CCS(=O)(=O)C1 (stereo not drawn) | – | · | – | – | – | –
NS(=O)(=O)c1ccc(CCNC(=O)CSc2nc3ccsc3c(=O)n2Cc2ccccn2)cc1 | – | · | – | – | – | –
O=C(Cn1ncc(N2CCOCC2)c(Cl)c1=O)c1ccc(Cl)cc1 | 5.4 | – | – | – | – | –
COc1ccc(-c2sc3ccccc3c2C#Cc2cncn2C)cc1 | – | – | – | – | – | –
Cc1ccccc1OCCC(=O)OCC(=O)Nc1ccc2[nH]c(=O)[nH]c2c1 | – | – | – | – | – | –
CCOC(=O)c1c(-c2ccccc2)nc2cc(C)ccn12 | 4.6 | – | – | – | – | –
Cc1cccc(C(=O)NNC(=O)c2cc3cc4ccccc4nc3s2)c1 | – | 74.4 | – | – | – | –
Cc1oc2c(c(C)nn2-c2ccccc2)c(=O)c1Cl | · | · | – | – | – | –
SMILES | DAX1 inh-1 | AHR act | hgDAF12 agonist | DAX1 inh-2 | hcDAF12 agonist | ssDAF12 agonist
O=C(Nc1ccc(Cl)cc1)c1csc([C@@H]2C[C@H](O)[C@@H](CO)O2)n1 | · | · | – | – | – | –
Cc1cccnc1NC(=S)Nc1ccc(F)cc1F | – | – | 11 | – | – | –
O=C(Cc1ccc(F)cc1)Nc1c(C(=O)N2CCN(c3ncccn3)CC2)oc2ccccc12 | – | – | – | – | – | –
C[C@H](CO)N1C[C@H](C)[C@@H](CN(C)C(=O)Nc2ccccc2F)Oc2ncc(Br)cc2C1=O | – | · | – | – | – | –
Cn1c2[n+](c3ccc(Cl)cc3c1=O)Cc1ccccc1-2 | 5.7 | – | – | – | – | –
O=C(Cc1ccc(NC(=O)C2CCN(C(=O)CCc3ccccc3)CC2)cc1)Nc1cccc(C(=O)N2CCCC2)c1 | · | · | – | – | – | –
C/C(=N\NC(=O)c1ccccc1)c1ccc(NC(=O)c2cccs2)cc1 | – | – | – | – | – | –
S=c1nccc(-c2ccc3c(c2)CCO3)[nH]1 | – | – | – | – | – | –
CCCCOCCCNc1ncnc2c1[nH]c1ccccc12 | – | – | – | – | – | –
Cc1ccc2nc(CN(C)C(=O)[C@@H](Cc3ccccc3)NC(=O)[C@H]3O[C@@H](n4cnc(C(N)=O)n4)[C@H](O)[C@@H]3O)[nH]c2c1 | · | · | – | – | – | –
